In the supplement of paper PMC10338343:
± gives the standard deviation.

What was measured:
[1] = system: MILI (PIWIL2) piRISC loaded with piRNA #1 (26 nt); assay: pre-steady-state target cleavage rate (min^-1); guide: piRNA #1 5'p-UGAGGUAGUAGGUUGUAUAGUAUCCA; higher = faster piRNA-guided slicing of the target; conditions: auxiliary factor: 500 nM mouse GTSF1
Outline: (§1)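 Cleave-'n-Seq used a transcribed, DNA-blocked target RNA library at 0.1 nM and active affinity-purified piRISC with one synthetic guide at 1 nM, with or without 500 nM GTSF1 partner protein, in HEPES–potassium acetate buffer at 33 °C for 0–8 or 0–960 min. Uncleaved targets were sequenced and normalised to depth and to weakly complementary targets, and three trials were pooled with k3 capped at 0.0001 min^-1. The pre-steady-state cleavage rate was estimated by a burst-and-steady-state fit.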

[2] = system: EfPiwi piRISC loaded with piRNA #1 (26 nt); assay: pre-steady-state target cleavage rate (min^-1); auxiliary factor: 500 nM Ephydatia muelleri Gtsf1; guide: piRNA #1 5'p-UGAGGUAGUAGGUUGUAUAGUAUCCA; MIWI and MILI are mouse PIWI proteins and EfPiwi is from a freshwater sponge; tags in brackets are library labels; higher = faster piRNA-guided slicing of the target
Outline: as §1

Sequence | pre-steady-state target cleavage rate [1] | pre-steady-state target cleavage rate [2]
GGAGACCUAACUAUACAACCUAGUACCUCA | 0.016 ± 0.0088 | 0.00385 ± 0.0021
GGAGUGGAUACUAUACUACCUAGUACCUCA | 0.0719 ± 0.013 | 0.00311 ± 0.0019
GGAGACCUAUCUAUACAACAUACUACCUCA | 0.0382 ± 0.0074 | 0.00529 ± 0.0038
GGAGACGAUACUAUACAACCAACUACCUCA | 0.00952 ± 0.004 | 0.00552 ± 0.0017
GGAGACCAUACCUAUACAACCUACUACCUCA | 0.152 ± 0.034 | 0.0273 ± 0.011
GGAGUGGAUCCUAUACAACCUACUACCUCA | 0.156 ± 0.027 | 0.111 ± 0.058
GGAGUGGAAACUAUACUACCUACUACCUCA | 0.193 ± 0.016 | 0.00676 ± 0.0042
GGAGAGCAUACUAUACUACCUACUACCUCA | 0.195 ± 0.016 | 0.00584 ± 0.0027
GGAGAGGAUAGUAUACAACCUAGUACCUCA | 0.0263 ± 0.008 | 0.00231 ± 0.002
GGAGUGGAUACUUAUACAACCUACUACCUCA | 0.133 ± 0.0093 | 0.093 ± 0.034
GGAGACGAUUACUAUACAACCUACUACCUCA | 0.147 ± 0.0094 | 0.0159 ± 0.0066
GGAGACCAUACUAUACAACCUACUACCACA | 0.231 ± 0.029 | 0.00574 ± 0.002
GGAGACGAUACUAUACAACCUAUACCUCA | 0.0145 ± 0.0044 | 0.00289 ± 0.0018
GGAGUGGAUACUGAUACAACCUACUACCUCA | 0.144 ± 0.01 | 0.0129 ± 0.0062
GGAGACGUUACUAUACAACCUACAACCUCA | 0.114 ± 0.015 | 0.00216 ± 0.0017
GGAGAGGAUACUAAACAACCUACUUCCUCA | 0.0102 ± 0.0039 | 0.00239 ± 0.0016
GGAGACCUUACUAUACAACCUACUACCUAA | 0.154 ± 0.019 | 0.00756 ± 0.0045
GGAGACCUAACUAUACAACCUACUACGUGA | 0.0518 ± 0.018 | 0.0069 ± 0.0046
GGAGAGGAUACUAUACUACCUAGUACCUCA | 0.00407 ± 0.0037 | 0.00301 ± 0.0017
GGAGACCAUAGUAUACAACCUACUAGCUCA | 0.0143 ± 0.0053 | 0.00326 ± 0.0032
GGAGUGGAUACUAUAUCAACCUACUACCUCA | 0.143 ± 0.013 | 0.0851 ± 0.03
GGAGUGGAUACUAUACUAGCUACUACCUCA | 0.158 ± 0.011 | 0.0081 ± 0.0031
GGAGUGGUUACUAUACAACCUACUUCCUCA | 0.0036 ± 0.002 | 0.0027 ± 0.0013
GGAGACCAUACUAUACAACCUACUACAUCA | 0.0875 ± 0.011 | 0.00692 ± 0.004
GGAGACCAUACUGUACAACCUACUACCUCA | 0.079 ± 0.012 | 0.0144 ± 0.0056

Sequence | pre-steady-state target cleavage rate [1] | pre-steady-state target cleavage rate [2]
GGAGACGAUACUAUACAACCUACUAACUCA | 0.0612 ± 0.016 | 0.00467 ± 0.0021
GGAGUGGAUACUAUUCAACCUACAACCUCA | 0.0706 ± 0.01 | 0.00255 ± 0.0022
GGAGACCUUACUGUACAACCUACUACCUCA | 0.163 ± 0.029 | 0.0146 ± 0.0073
GGAGAGGAUACUAUACAACCAACUACCUGA | 0.00399 ± 0.0021 | 0.00332 ± 0.0017
GGAGACCAUAGUAUACAACCUACUACGUCA | 0.0462 ± 0.0097 | 0.00463 ± 0.0028
GGAGACCAAACUAUACAACGUACUACCUCA | 0.0124 ± 0.0071 | 0.00528 ± 0.0034
GGAGACCUAUCUAUACAACCUACUACCUCA [g2:g20:cont:t1A] | 0.11 ± 0.018 | 0.0119 ± 0.0046
GGAGAGGAUACUUUACAUCCUACUACCUCA | 0.253 ± 0.016 | 0.00455 ± 0.0027
GGAGACCAAACUAUUCAACCUACUACCUCA | 0.217 ± 0.047 | 0.00445 ± 0.004
GGAGACGAUACUAUACAACCUACUCCUCA | 0.0114 ± 0.0032 | 0.0048 ± 0.0022
GGAGUGGAUACUAUAGAACGUACUACCUCA | 0.0156 ± 0.0021 | 0.00156 ± 0.0015
GGAGUGGAUUCUAUACAACCUACUACGUCA | 0.0598 ± 0.0076 | 0.0027 ± 0.0024
GGAGUCGAUACUAUACAACGUACUACCUCA | 0.0256 ± 0.0024 | 0.00501 ± 0.0019
GGAGACGAUACUAUACAACCAUCUACCUCA | 0.00466 ± 0.003 | 0.00359 ± 0.001
GGAGACCAUACUAUACAACCUAACUACCUCA | 0.0248 ± 0.0049 | 0.00707 ± 0.0033
GGAGACCAUACUAUACAACGUACUACCACA | 0.0309 ± 0.0064 | 0.00321 ± 0.0029
GGAGACCUAUCUAUACAACCUACUACCGUCA | 0.141 ± 0.019 | 0.00478 ± 0.0036
GGAGACCUUACUACACAACCUACUACCUCA | 0.126 ± 0.017 | 0.00432 ± 0.0039
GGAGACCAUACUAUACUACGUACUACCUCA | 0.0334 ± 0.0056 | 0.00415 ± 0.0028
GGAGACGUACUAUACAACCUACUACCUCA | 0.154 ± 0.015 | 0.0561 ± 0.022
GGAGUGGAUACUAUACAAGCUACUUCCUCA | 0.0765 ± 0.0095 | 0.00402 ± 0.0022
GGAGACCAUACUAUACAACCUAAUACCUCA | 0.117 ± 0.018 | 0.00857 ± 0.0039
GGAGACCUUACUAUAGAACCUACUACCUCA | 0.125 ± 0.015 | 0.00324 ± 0.0026
GGAGACGAUACUAUACAACCUACUCCCUCA | 0.106 ± 0.017 | 0.00312 ± 0.00092
GGAGACCUUACUAUACAACCUACUACCAGA | 0.107 ± 0.017 | 0.00482 ± 0.0036
